Assays:
Assay in all cases: log2 ratio of Biotin-Ahx-Ub-VS probe labelling (fragment/DMSO); higher = less target engagement (more negative = stronger competition), active = hit call of the paper (q ≤ 0.05, log2 ratio ≤ -1)
Conditions in all cases: compound concentration: 200 uM; treatment time: 3 h
USP9X = USP9X (UniProt Q93008)
In short: (§1)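 HEK293T lysate (495 µg per sample, in Tris/CHAPS/IGEPAL buffer with protease inhibitors) was treated in triplicate with fragment at 200 µM or with DMSO for 3 h. It was then treated with Biotin-Ahx-Ub-VS (0.5 µM final) for 1 h. Labelled DUBs were NeutrAvidin-enriched, digested with LysC and trypsin, and run by diaPASEF LC-MS/MS. Spectronaut label-free quantities were global-median-normalised. Values are average log2 ratios fragment/DMSO by unpaired t-test, using proteins with ≥2 unique peptides.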

UniProt O00487 = biological target: UniProt O00487
In short: as §1

UniProt O00507 = biological target: UniProt O00507
In short: as §1

UniProt P51784 = biological target: UniProt P51784
In short: as §1

UniProt Q5T2D3 = biological target: T1, UniProt Q5T2D3
T1 sequence (whole entry): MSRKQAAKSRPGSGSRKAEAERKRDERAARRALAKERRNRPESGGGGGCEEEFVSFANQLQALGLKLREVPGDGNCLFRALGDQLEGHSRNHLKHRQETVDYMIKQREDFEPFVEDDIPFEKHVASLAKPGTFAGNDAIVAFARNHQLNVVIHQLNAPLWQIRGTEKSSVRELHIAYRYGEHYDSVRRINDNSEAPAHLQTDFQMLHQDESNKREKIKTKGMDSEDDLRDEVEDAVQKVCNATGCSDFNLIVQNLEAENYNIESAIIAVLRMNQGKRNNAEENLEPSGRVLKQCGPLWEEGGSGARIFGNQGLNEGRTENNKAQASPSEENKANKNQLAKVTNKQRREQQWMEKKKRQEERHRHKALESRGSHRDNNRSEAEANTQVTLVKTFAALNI
In short: as §1

UniProt Q8TE49 = biological target: T2, UniProt Q8TE49
T2 sequence (whole entry): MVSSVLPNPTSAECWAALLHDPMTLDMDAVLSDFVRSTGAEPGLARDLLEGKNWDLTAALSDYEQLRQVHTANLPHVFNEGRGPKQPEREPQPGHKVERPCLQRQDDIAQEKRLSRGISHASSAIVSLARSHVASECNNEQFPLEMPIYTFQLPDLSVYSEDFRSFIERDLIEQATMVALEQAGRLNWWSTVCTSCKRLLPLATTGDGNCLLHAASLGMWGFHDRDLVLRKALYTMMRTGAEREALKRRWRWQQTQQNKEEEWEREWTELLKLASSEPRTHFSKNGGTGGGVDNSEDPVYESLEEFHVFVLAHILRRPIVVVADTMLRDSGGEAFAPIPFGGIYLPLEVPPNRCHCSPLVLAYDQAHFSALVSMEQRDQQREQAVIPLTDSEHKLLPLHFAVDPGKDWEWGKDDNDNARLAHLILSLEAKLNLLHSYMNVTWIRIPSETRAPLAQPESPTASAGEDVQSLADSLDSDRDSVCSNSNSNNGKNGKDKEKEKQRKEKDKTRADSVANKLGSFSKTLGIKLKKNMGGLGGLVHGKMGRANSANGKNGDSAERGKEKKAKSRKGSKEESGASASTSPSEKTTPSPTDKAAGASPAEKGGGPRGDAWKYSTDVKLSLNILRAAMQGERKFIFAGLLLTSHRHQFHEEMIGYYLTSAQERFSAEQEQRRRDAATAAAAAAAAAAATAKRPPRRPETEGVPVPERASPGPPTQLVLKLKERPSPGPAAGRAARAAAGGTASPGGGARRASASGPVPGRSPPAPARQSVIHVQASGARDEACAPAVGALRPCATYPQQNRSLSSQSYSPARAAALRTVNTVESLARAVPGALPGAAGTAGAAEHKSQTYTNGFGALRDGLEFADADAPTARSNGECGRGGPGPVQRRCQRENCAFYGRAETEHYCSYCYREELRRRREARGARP
In short: as §1

UniProt Q9P2H5 = biological target: T3, UniProt Q9P2H5
T3 sequence (whole entry): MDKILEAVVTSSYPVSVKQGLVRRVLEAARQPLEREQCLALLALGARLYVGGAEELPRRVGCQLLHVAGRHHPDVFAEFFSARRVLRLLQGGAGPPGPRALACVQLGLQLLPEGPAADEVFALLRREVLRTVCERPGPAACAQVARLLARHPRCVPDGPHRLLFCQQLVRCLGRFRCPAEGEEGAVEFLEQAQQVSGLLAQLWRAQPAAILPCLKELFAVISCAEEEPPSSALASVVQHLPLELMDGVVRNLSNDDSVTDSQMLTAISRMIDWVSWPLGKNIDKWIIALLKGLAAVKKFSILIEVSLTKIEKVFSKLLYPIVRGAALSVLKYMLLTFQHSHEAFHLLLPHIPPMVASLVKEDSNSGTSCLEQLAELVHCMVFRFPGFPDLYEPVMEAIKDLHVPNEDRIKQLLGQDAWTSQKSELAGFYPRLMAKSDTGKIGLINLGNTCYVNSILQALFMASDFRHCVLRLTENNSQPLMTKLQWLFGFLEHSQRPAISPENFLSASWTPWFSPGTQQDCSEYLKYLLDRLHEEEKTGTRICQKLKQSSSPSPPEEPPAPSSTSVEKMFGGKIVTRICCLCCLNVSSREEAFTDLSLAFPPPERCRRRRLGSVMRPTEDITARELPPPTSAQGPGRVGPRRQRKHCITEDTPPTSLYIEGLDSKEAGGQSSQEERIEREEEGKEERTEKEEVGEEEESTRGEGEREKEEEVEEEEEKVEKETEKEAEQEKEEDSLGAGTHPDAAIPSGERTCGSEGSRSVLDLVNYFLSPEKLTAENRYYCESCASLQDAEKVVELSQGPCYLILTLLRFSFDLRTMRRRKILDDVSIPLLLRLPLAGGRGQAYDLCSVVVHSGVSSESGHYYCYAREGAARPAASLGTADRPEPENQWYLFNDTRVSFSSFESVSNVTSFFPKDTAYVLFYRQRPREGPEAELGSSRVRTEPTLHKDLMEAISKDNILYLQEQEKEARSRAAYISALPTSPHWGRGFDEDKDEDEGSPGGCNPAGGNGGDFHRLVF
In short: as §1

UniProt Q9UGI0 = biological target: T4, UniProt Q9UGI0
T4 sequence (whole entry): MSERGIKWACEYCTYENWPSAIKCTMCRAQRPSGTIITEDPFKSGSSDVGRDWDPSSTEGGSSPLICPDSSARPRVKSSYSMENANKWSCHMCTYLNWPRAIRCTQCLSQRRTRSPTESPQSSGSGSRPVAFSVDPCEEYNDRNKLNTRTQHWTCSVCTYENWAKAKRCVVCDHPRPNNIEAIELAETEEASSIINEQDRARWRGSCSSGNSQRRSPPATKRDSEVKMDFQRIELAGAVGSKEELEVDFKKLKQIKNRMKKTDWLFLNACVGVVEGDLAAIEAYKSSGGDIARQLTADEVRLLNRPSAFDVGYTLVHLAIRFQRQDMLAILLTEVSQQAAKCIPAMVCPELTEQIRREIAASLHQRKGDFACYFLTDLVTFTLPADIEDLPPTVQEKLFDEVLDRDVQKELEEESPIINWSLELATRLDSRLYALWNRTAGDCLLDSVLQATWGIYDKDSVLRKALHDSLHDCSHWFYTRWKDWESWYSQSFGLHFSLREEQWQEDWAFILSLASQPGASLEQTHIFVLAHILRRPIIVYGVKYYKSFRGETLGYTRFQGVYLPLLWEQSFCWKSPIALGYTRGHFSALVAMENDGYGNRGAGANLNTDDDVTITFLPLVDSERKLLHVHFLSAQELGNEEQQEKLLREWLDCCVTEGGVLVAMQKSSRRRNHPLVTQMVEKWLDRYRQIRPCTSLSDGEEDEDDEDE
In short: as §1

YOD1 = biological target: T5, YOD1 (UniProt Q5VVQ6)
T5 sequence (whole entry): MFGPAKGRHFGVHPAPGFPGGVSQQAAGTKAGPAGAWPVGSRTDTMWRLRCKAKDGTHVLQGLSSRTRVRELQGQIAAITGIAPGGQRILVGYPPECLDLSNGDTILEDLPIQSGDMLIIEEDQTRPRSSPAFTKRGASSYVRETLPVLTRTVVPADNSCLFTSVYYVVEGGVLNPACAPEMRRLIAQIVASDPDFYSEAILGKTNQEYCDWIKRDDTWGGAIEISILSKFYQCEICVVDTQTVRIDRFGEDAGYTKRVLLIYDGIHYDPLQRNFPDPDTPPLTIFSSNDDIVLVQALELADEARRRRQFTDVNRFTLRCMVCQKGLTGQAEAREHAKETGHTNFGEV
In short: as §1

Measured: log2 ratio of Biotin-Ahx-Ub-VS probe labelling

UniProt O00487, sequence (O00487 whole entry): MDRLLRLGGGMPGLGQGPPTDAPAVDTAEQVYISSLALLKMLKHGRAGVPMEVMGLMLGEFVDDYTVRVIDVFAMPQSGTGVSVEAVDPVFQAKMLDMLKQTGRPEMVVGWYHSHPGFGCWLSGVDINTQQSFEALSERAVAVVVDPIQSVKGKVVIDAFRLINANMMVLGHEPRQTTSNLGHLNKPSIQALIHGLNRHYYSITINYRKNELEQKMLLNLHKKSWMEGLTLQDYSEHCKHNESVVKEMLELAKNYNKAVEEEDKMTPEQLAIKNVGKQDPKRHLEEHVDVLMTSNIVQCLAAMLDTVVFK
USP9X, sequence (Q93008 whole entry, the tested form may be a part): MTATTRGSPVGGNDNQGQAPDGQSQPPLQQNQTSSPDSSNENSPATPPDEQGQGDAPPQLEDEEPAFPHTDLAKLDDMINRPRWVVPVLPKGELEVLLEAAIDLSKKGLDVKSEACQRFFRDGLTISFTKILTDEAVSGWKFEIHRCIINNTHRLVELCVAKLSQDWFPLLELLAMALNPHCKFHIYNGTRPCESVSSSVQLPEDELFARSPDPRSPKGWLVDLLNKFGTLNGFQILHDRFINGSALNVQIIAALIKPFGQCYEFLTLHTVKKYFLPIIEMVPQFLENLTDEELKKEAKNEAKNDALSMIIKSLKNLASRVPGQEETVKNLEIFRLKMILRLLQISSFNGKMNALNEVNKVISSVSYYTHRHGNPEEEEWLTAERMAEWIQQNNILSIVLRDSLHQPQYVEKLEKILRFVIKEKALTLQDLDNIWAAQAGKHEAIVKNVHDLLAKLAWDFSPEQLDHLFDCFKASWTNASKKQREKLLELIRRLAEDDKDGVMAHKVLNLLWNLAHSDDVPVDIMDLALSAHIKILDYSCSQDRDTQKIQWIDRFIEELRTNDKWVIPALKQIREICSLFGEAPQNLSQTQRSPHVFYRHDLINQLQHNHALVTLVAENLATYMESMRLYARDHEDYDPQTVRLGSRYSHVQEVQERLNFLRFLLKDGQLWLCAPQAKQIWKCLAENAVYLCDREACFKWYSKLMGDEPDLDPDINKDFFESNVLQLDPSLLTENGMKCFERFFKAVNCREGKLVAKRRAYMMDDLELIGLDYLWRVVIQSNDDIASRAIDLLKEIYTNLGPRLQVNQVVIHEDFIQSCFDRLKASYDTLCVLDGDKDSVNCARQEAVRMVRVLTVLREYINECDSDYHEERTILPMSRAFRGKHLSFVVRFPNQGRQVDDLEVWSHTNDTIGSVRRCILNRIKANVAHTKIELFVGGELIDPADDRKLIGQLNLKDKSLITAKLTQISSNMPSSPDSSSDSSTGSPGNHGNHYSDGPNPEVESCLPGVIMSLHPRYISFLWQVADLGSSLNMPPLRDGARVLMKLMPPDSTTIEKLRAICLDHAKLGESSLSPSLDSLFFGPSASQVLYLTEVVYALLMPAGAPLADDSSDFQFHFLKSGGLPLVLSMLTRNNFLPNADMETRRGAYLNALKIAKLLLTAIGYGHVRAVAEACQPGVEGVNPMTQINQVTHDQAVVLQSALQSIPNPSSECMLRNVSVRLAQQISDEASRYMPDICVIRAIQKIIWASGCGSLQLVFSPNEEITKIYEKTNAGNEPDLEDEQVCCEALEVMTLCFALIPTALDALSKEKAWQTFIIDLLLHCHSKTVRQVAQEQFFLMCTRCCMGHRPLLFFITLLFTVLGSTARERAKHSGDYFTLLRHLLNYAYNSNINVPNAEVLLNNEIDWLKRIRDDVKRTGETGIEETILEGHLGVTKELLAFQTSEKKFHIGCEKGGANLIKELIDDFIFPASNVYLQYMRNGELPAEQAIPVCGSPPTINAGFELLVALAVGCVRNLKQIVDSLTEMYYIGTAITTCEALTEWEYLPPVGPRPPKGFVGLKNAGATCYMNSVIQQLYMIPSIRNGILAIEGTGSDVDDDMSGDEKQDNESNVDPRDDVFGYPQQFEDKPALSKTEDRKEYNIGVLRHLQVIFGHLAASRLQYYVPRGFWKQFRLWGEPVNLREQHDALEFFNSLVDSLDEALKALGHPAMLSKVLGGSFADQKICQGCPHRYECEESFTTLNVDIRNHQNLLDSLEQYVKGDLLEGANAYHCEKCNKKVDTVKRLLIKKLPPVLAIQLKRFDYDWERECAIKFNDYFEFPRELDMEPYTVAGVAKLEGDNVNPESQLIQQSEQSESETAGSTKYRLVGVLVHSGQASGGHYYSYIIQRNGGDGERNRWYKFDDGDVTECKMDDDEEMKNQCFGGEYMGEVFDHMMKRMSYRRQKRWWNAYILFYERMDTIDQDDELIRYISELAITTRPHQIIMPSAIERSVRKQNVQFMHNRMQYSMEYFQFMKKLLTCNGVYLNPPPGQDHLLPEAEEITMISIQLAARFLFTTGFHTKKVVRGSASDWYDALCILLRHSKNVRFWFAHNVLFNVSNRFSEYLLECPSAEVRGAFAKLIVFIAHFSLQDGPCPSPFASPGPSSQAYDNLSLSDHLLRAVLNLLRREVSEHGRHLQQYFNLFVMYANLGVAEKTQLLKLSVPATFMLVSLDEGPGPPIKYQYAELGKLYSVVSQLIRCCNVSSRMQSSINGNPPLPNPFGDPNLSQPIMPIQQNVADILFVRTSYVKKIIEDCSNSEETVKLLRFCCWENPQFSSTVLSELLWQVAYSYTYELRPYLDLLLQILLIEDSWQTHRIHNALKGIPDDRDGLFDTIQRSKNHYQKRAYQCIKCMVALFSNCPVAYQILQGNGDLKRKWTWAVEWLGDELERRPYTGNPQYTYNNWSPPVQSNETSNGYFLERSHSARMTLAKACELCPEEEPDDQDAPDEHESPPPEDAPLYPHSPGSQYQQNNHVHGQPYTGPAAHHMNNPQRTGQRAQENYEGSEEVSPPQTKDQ
UniProt P51784, sequence (P51784 whole entry): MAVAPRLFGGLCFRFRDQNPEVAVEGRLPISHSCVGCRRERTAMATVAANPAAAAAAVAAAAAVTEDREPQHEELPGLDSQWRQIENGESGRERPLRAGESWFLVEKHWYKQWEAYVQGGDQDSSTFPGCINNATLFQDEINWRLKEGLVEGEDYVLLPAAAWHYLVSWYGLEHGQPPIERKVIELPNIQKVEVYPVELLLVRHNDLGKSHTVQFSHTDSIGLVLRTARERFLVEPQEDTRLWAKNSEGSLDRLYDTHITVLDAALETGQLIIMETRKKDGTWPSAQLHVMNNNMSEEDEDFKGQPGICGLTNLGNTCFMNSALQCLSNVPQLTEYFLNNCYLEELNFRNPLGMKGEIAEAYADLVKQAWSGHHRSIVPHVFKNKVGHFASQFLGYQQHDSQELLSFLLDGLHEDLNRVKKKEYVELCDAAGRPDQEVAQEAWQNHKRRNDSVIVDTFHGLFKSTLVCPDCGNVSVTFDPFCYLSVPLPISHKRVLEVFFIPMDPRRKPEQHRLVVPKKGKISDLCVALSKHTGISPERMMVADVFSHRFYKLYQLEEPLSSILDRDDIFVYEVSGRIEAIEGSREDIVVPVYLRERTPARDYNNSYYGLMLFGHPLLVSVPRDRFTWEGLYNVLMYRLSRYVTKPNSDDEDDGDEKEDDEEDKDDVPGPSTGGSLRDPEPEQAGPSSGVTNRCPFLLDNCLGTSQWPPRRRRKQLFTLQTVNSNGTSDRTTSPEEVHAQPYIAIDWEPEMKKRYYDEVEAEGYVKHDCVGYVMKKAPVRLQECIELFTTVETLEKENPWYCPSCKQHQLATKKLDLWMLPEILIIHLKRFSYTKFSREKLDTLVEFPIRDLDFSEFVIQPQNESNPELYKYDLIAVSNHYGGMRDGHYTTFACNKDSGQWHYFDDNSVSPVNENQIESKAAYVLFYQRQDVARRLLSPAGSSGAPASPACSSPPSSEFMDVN

N#Cc1ccccc1N1CCN(C(=O)CCl)CC1
active: UniProt Q8TE49 -1.29 | UniProt Q9UGI0 -2.22
inactive: USP9X -0.651 | UniProt O00487 0.0611 | UniProt O00507 -0.534 | UniProt P51784 -0.515 | UniProt Q5T2D3 -0.687 | UniProt Q9P2H5 -0.617 | YOD1 -0.448

Reference: the supplement of paper PMC11732987, “Enantioselective OTUD7B fragment discovery through chemoproteomics screening and high-throughput optimisation” (Communications Chemistry, 2025)
